In assay [1] the target is Tumor necrosis factor receptor superfamily member 10B (Homo sapiens) (UniProt O14763). Nature of the assay: viability loss of caspase-8 NB7 cells with TRAIL – with/without TRAIL, luminescence panel, confirmation (AID 651596). The settings on record: NB7 neuroblastoma + caspase-8, TRAIL sensitization, NB7 Caspase-8, with TRAIL, mean of runs, at 10 µM, stronger effect = higher value.

Assay in assay [2]: as above
Conditions: NB7 neuroblastoma + caspase-8, without TRAIL, NB7 Caspase-8, without TRAIL, mean of runs, at 10 µM.

Each structure is given as a SMILES string.

Tumor necrosis factor receptor superfamily member 10B (Homo sapiens), sequence (O14763 whole entry, looked up): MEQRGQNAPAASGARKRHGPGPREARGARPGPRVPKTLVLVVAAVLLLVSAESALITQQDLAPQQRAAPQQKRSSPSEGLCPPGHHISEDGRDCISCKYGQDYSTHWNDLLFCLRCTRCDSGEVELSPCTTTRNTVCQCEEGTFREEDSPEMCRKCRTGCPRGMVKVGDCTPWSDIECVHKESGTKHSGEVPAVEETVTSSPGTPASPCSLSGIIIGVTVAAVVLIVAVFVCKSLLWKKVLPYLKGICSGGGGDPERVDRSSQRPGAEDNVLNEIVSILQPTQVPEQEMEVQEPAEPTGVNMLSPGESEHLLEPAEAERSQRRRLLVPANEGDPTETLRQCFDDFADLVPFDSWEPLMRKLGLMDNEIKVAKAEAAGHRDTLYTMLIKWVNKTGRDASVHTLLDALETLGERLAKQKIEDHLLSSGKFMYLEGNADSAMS

`CCC(=O)N1CCN(c2ccc(NC(=O)c3cc4ccccc4o3)cc2Cl)CC1`: the activity in assay [1] is 79.6%; in assay [2] it was 54.4%.
For `O=C(Nc1ccccc1C(=O)N/N=C/c1ccncc1)c1ccccc1` the same measures were 91.7% and 87.5%.
For `CC1C(=O)NN=C1C(=O)N/N=C\C(Br)=C\c1ccccc1` (stereo not drawn), in that order: 80.2% and 73.8%.
For `COc1cc(C(=O)Oc2ccccc2/C=N/NC(=O)c2ccc(C)cc2)cc(OC)c1OC`, in that order: 51% and 52.7%.
Consider `Cc1nc(-c2ccc(C(=O)Nc3cccc(F)c3)cc2)cs1`, for which the activity worked out at 76.6% in assay [1] and 73.5% in assay [2].
For `Cc1ccc(Cn2ccsc2=NC(=O)CCl)cc1` the same measures were 99.2% and 99%.
Turning to `Cc1cccc(Cn2ncc(Cl)c(Cl)c2=O)c1`, the activity in assay [1] was determined as 92.2%; in assay [2] it was 98.9%.
For `C(=N\NC1=Nc2cccc3cccc1c23)/c1ccccn1` the same measures were 50.6% and 43%.
For `O=C(Nc1ccc(N2CCOCC2)cc1)c1csc(COCCO)n1`, in that order: 54.5% and 59.1%.
For `C=CCOc1ccccc1CN(C(=O)CCl)c1ccc2c(c1)OCO2`, in that order: 99% and 98.1%.
As to `CSc1nnc(NC(=O)c2nc(S(=O)(=O)Cc3ccccc3F)ncc2Cl)s1`, the activity was 80.3% in assay [1] and 58.1% in assay [2].
Regarding `CCCCCCc1cc2cc(C(=O)Nc3ccc(OC)cc3)c(=O)oc2cc1O`, the activity amounted to 36% in assay [1] and 32.5% in assay [2].
For `COc1cccc(NC(=O)n2ncc3c(C)cccc32)c1`, in that order: 67.7% and 64.3%.
Regarding `O=C(Nc1ccc(NC(=O)c2ccccc2F)cn1)c1ccco1`, the activity in assay [1] was determined as 66.8%; in assay [2], 58.3%.
`COc1cccc(NC(=O)Nc2nc(-c3ccc(OC)c(OC)c3)cs2)c1`: the values for the activity in assay [1] and in assay [2] were 98.5% and 99.2%, respectively.
For `CC(C)CC(N)c1csc(NC(=O)c2cc(C(C)(C)C)nn2Cc2ccccc2)n1` (stereo not drawn) the same measures were 70% and 92.4%.
For `Cc1nc2cc(NC(=O)c3ccc(Br)s3)ccc2s1` the same measures were 71.4% and 63.1%.
For `O=[N+]([O-])c1cc(S(=O)(=O)N2CCCCCC2)ccc1F` the same measures were 83.9% and 72.6%.
For `O=C(CC1CCCC1)Nc1nc2ccccc2[nH]1`, the values for the activity in assay [1] and in assay [2] were 49.7% and 62.4%, respectively.
For `CCN(c1ccccc1)S(=O)(=O)c1ccc(OC)c(NC(=O)c2cc(F)c(F)c(F)c2F)c1`, in that order: 63.3% and 87.5%.
For the compound `COc1cc(OC)nc(Nc2nc(C(N)Cc3ccc(C(F)(F)F)cc3)cs2)n1` (stereo not drawn), the activity was 33.2% in assay [1] and 77.7% in assay [2].
For `Cc1cccc(NC(=S)NC(=O)c2oc3ccccc3c2C)n1`, in that order: 70% and 60.1%.
On to `COC(=O)CSc1ncnc2c1sc1nc3c(cc12)COC(C)(C)C3`, for which the activity was found to be 82.5% in assay [1] and 86.8% in assay [2].
For `N=c1cc(C2(O)CCCCC2)n2c(nc3ccccc32)s1`, in that order: 93.5% and 89%.
For `COc1ccccc1Nc1nc(N)nc(CCl)n1`, in that order: 98.8% and 96.4%.
For `COc1ccc2c(c1OC)C(=O)N(c1cccc(C)c1)C2` the same measures were 66.9% and 57.9%.
With `O=C(CCS(=O)(=O)c1ccccc1)Nc1ccc(-c2nc3ccccc3s2)cc1`, the activity came to 58% in assay [1] and 42.8% in assay [2].
For `COc1ccc(/C=C/c2nc3ccccc3c(=O)o2)cc1` the same measures were 83.2% and 83.6%.
For `CCOC(=O)c1cn(-c2ccc(F)c(F)c2F)c2c(F)c(F)c(F)cc2c1=O` the same measures were 64% and 41.5%.
On to `Cc1ccc(NC(=S)c2nc3ccccc3[nH]2)cc1`, for which the activity in assay [1] came out at 74.3%; in assay [2] it was 69.7%.
For `O=C1C(=Cc2ccc(F)cc2)CCc2ccccc21` the same measures were 82.8% and 76.7%.
For `COc1ccc(C(=O)Nc2cc(C)on2)cc1`, in that order: 49.3% and 38.6%.
With `Cc1cccc(N2CCN(C(=S)Nc3ccc4nc(N5CCN(C)CC5)cc(C)c4c3)CC2C)c1` (stereo not drawn), the activity in assay [1] was found to be 75.8%; in assay [2], 98%.
For `COc1ccc(-c2cc(C(=O)N3CCOCC3)no2)cc1` the same measures were 50.8% and 49.9%.
As for `CCCCCCCC(=O)Nc1ccc(C(=O)N/N=C/c2cccc([N+](=O)[O-])c2)cc1`, the values for the activity in assay [1] and in assay [2] were 69.3% and 75.9%, respectively.
For `Nc1nc(N)c(-c2cccc(C(F)(F)F)c2)c(Cc2cccc(C(F)(F)F)c2)n1`, in that order: 81.6% and 80.7%.
On to `O=C(Nc1cccc(-n2cnnn2)c1)c1ccc(C(F)(F)F)cc1`, for which the activity stood at 21.7% in assay [1] and 10.3% in assay [2].
`N#Cc1cccnc1N1CCN(C(=O)c2cccc3c2C(=O)c2ccc(Cl)cc2S3(=O)=O)CC1`: the activity in assay [1] turned out to be 98.4%; in assay [2], 97.4%.
For `CN(C)c1ccc(/C=N/NC(=O)c2ccccn2)cc1`, in that order: 74.7% and 65.2%.
In the case of `Cc1cnc(NC(=O)c2ccc(OCC3CCCO3)cc2)s1` (stereo not drawn), the activity in assay [1] worked out at 93.3%; in assay [2], 94.7%.
For `CCOC(=O)c1sc(NC(=O)c2ccccc2)cc1C`, in that order: 59.1% and 54.5%.
As for `CCc1nn2cc(-c3ccccc3)nc2s1`, the activity in assay [1] came out at 79.7%; in assay [2], 78.6%.
As for `COc1cccc(C=NNc2nnc(NN=Cc3cccc(OC)c3OC)c3ccccc23)c1OC`, the activity was found to be 83.2% in assay [1] and 75% in assay [2].
For `O=C(N/N=C/c1ccccc1[N+](=O)[O-])c1ccc2c(c1)OCCO2` the same measures were 95.4% and 94.5%.
With `CN(Cc1ccccc1)C(=O)c1ccc(Nc2nc(C(N)Cc3ccc(C(F)(F)F)cc3)cs2)nc1` (stereo not drawn), the results for the activity in assay [1] and in assay [2] were 93% and 98.2%, respectively.
As for `CC1=NN(c2nc(N)nc(/C(C#N)=C/c3ccc([N+](=O)[O-])o3)n2)C(C)(C)C1`, the activity in assay [1] amounted to 58.1%; in assay [2], 98.6%.
For `Cc1cc2nc(N3C(=O)CNC3=S)sc2cc1C` the same measures were 67.8% and 64.7%.
Regarding `CC(C)(C)C(=O)N1CCc2cc(-c3csc(N)n3)ccc21`, the activity amounted to 91.8% in assay [1] and 88.1% in assay [2].
For `CCOC(=O)CSc1nc2cc(C)ccc2cc1C#N` the same measures were 39.8% and 38.4%.
For `COc1cccc(C(=O)Nc2nc3ccccc3[nH]2)c1` the same measures were 91% and 85.3%.
For `Cc1nc(SCC(=O)Nc2nccs2)c(C#N)c(C)c1C` the same measures were 90.8% and 92.1%.
For the compound `CC(=O)c1c(C)[nH]c(C(=O)Nc2ccc(C)cn2)c1C`, the activity in assay [1] stood at 75.9%; in assay [2] it was 77.6%.
For `COn1c(SCc2ccccc2)nc2ccccc2c1=O` the same measures were 65.3% and 59.9%.
For `CC[C@@H](C)[C@H](CNC)NC[C@@H](Cc1cccc2ccccc12)NCCc1cccc(C(F)(F)F)c1`, in that order: 86.9% and 97.8%.
On to `C(=N\Nc1nc2ccccc2[nH]1)/c1ccc2ncccc2c1`, for which the figures for the activity in assay [1] and in assay [2] were 81% and 85.6%, respectively.
`COc1cccc(-c2nnc(-c3ccc(C)o3)o2)c1`: the activity came to 64.9% in assay [1] and 65.2% in assay [2].
For `O=C(Nc1ccc(Cl)cc1)/C(=C/c1cccc(O)c1)c1nc2ccccc2s1` the same measures were 95.7% and 98.1%.
For `Cc1cc(C)cc(NS(=O)(=O)c2ccc3[nH]cc(C(=O)NCc4ccco4)c(=O)c3c2)c1`, in that order: 80% and 85.3%.
Regarding `CN1CCN(c2ccc3sc(-n4ccc5ccccc54)nc3c2)CC1`, the activity in assay [1] was 76.2%; in assay [2] it was 64.5%.

The record behind these values is PubChem BioAssay.
